Consider five compounds from PubChem BioAssay.

One experiment deals with Albumin (Bos taurus) (UniProt P02769). The experiment is described as follows: compounds binding labelled BSA control protein – biochemical, small-molecule microarray, Alexa647 label, 635/667 nm fluorescence, artefact control for SMM control protein annotation, profiling panel (AID 1118).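 Note: score merges 667 nm emission intensity and signal-to-noise per printed compound spot.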 The conditions noted are these: BSA-A647 binding, fluorescence 635 nm, higher = more signal.
Albumin (Bos taurus), sequence (P02769 whole entry, looked up): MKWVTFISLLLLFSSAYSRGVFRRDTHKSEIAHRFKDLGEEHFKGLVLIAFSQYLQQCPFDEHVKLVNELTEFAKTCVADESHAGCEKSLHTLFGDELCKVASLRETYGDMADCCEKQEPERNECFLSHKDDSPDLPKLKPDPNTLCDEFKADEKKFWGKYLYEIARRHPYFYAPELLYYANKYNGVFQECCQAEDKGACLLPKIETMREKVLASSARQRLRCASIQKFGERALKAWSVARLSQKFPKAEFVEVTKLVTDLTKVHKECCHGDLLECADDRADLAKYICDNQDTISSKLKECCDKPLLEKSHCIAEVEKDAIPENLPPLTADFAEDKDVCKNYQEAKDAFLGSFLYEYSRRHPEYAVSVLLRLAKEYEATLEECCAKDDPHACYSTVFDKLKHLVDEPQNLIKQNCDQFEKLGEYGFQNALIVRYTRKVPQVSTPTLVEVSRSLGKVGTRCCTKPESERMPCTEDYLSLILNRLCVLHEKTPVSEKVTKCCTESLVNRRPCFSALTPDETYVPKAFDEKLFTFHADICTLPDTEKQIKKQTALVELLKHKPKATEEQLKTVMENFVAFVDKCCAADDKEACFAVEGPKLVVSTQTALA

Experiment [1] can be described thus: probe aXIP binding to arrayed compounds – biochemical, NeuroSMM set, 635/667 nm fluorescence, primary screen (AID 1119).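 Note: probe is the protein aXip251-270 applied at 1 µg/mL to compound-printed slides; binding of probe to printed compounds measured as 667 nm fluorescence plus signal to noise.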 The conditions noted are these: small-molecule microarray, higher = more signal, called active from +8 up or from −8 down.
The nature of experiment [2]: probe aNOTCH3 binding on compound microarray – biochemical, small-molecule microarray, 635/667 nm fluorescence, primary screen (AID 1120).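 Note: probe is a biotin-tagged antibody raised against NOTCH3 rather than NOTCH3 protein; score merges spot fluorescence near 667 nm with spot signal to noise.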 Particulars: higher = more signal.
The nature of experiment [3]: probe aNOTCH2 binding on compound microarray – biochemical, small-molecule microarray, 635/667 nm fluorescence, primary screen (AID 1121).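 Note: score merges feature fluorescence read at 667 nm with its signal to noise.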 The conditions noted are these: higher = more signal.
In experiment [4] the target is Carbonic anhydrase 2 (Homo sapiens) (UniProt P00918). The experiment is described as follows: compounds binding carbonic anhydrase 2 – biochemical, small-molecule microarray, Alexa647-labelled CAII, profiling panel (AID 1122). The conditions noted are these: CAII-A647 binding fluorescence, higher = more signal.
A short description of experiment [5]: COS7 lysate on small-molecule microarray, probe aHis, 635 nm (AID 1123).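 Note: z-score combines 667nm fluorescence intensity with signal-to-noise per printed compound spot.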 Particulars: COS7 cell lysate, fluorescence, higher = more signal.
Experiment [6] can be described thus: probe aLAP1 signal on lysate-treated microarray – cell lysate, small-molecule microarray, COS7 lysate, primary screen (AID 1124).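 Note: lysate comes from COS7 cells expressing LAP1 and is applied at 0.3 µg/mL; score merges spot fluorescence near 667 nm with signal-to-noise over triplicate slides.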 The conditions noted are these: probe aLAP1, fluorescence, higher = more signal.
For the next experiment, the system named is Sam68 (KHDRBS1). The experiment can be described thus: compounds binding KHDRBS1 protein – biochemical, small-molecule microarray, 635 nm fluorescence, primary screen (AID 1125).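 Note: score merges 667 nm channel intensity with signal to noise over triplicate slides.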 Particulars: higher = more signal.
The subject of experiment [7] is Chordin-like protein 2 (CHRDL2). The experiment can be described thus: compounds binding chordin-like 2 – biochemical, small-molecule microarray, 635 nm fluorescence, primary screen (AID 1126).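 Note: printed compound slides probed with Chrdl2 protein at 4 µg/mL for 1 h at 4 C; score merges 667 nm emission intensity with signal to noise over three replicate slides.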 Particulars: fluorescence 635 nm, higher = more signal.
Experiment [8] has as its target Concanavalin-A (Canavalia ensiformis) (UniProt P02866). The experiment can be described thus: compounds binding concanavalin A lectin – biochemical, small-molecule microarray, Alexa647 label, 635 nm, artefact control for SMM control protein annotation, primary screen (AID 1127).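 Note: z combines 667 nm emission intensity with signal-to-noise across three replicate slides.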 The conditions noted are these: ConA-A647 binding fluorescence, higher = more signal.
Experiment [9] can be described thus: compounds binding Alexa647 anti-His antibody – biochemical, small-molecule microarray, 635 nm fluorescence, artefact control for SMM control protein annotation, primary screen (AID 1128).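 Note: score merges feature fluorescence with signal-to-noise for each printed compound spot.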 The conditions noted are these: higher = more signal.
Experiment [10] deals with Human papillomavirus type 1a E7 protein (residues 1-88). The experiment is described as follows: HPV1a E7 small-molecule binders, primary screen, biochemical, small-molecule microarray, residues 1-88, 635 nm (AID 1129). Particulars: small-molecule microarray binding, fluorescence 635 nm; higher = more signal.
Experiment [11] has as its target Focal adhesion kinase 1 (Homo sapiens) (UniProt Q05397). The experiment can be described thus: PTK2 protein binding on printed compound slides – biochemical, small-molecule microarray, 635/667 nm fluorescence, BSA, DTT, primary screen (AID 1130).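 Note: composite of spot emission at 667 nm and signal to noise over triplicate slides.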 The conditions noted are these: 635 nm fluorescence, higher = more signal.
For experiment [12], the system named is Fibrinogen (Alexa647-labelled). The experiment can be described thus: Alexa647-fibrinogen binding to printed small molecules – biochemical, small-molecule microarray, 635/667 nm fluorescence, artefact control for SMM control-protein annotation, profiling panel (AID 1131).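 Note: z-score merges 667 nm fluorescence with per-spot signal-to-noise over triplicate slides.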 The conditions noted are these: fibrinogen-A647 binding fluorescence, higher = more signal.

The target of experiment [13] is Follistatin (Homo sapiens) (UniProt P19883). The experiment can be described thus: FST protein binding to printed compounds – biochemical, small-molecule microarray, 635/667 nm fluorescence, primary screen (AID 1132). The conditions noted are these: 635 nm fluorescence, higher = more signal.
Follistatin (Homo sapiens), sequence (P19883 whole entry, looked up): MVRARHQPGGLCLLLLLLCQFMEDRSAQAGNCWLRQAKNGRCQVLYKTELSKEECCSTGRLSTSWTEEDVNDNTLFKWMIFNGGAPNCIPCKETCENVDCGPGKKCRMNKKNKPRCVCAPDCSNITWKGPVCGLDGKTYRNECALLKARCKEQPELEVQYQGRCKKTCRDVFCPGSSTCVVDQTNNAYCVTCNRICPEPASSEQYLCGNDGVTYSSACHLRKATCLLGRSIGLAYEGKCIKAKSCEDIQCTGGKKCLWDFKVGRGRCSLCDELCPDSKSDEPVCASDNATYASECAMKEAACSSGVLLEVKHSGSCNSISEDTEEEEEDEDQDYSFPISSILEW
Experiment [14] deals with Fibroblast growth factor 2 (Homo sapiens) (UniProt P09038). The experiment is described as follows: basic fibroblast growth factor binding to printed compounds – biochemical, small-molecule microarray, 635/667 nm fluorescence, primary screen (AID 1133). Particulars: FGF2, fluorescence 635/667, higher = more signal.
Fibroblast growth factor 2 (Homo sapiens), sequence (P09038 whole entry, looked up): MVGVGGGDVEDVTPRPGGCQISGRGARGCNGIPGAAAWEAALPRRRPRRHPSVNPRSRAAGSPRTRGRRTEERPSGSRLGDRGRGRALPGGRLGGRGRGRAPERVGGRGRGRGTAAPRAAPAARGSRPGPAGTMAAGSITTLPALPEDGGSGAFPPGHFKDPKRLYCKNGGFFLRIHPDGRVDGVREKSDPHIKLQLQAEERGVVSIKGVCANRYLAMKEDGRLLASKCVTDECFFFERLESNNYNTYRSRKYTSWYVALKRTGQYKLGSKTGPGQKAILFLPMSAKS
Experiment [15] is described as follows: JC-1 mitochondrial potential readout, lung cancer cells – cell-based, A549, JC-1 fluorescence, basal, 24 h, 100 nL, profiling panel (AID 1138).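 Note: A549 lung adenocarcinoma cells under basal conditions with no added stimulus; test concentration not given here.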 Particulars: higher = more signal.
In another experiment the test system is Lefty1. The experiment can be described thus: Lefty1 protein binding to printed compounds – biochemical, small-molecule microarray, 635/667 nm fluorescence, primary screen (AID 1139). The conditions noted are these: fluorescence 635/667, higher = more signal.
The subject of experiment [16] is wheat germ agglutinin (Triticum aestivum), Alexa647-labelled. The experiment can be described thus: Alexa647-WGA lectin binding to printed small molecules – biochemical, small-molecule microarray, 635/667 nm fluorescence, artefact control for SMM control-protein annotation, profiling panel (AID 1140).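 Note: score merges 667 nm feature emission with signal to noise over triplicate slides.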 The conditions noted are these: WGA-A647 binding, 635 nm fluorescence, higher = more signal.

In experiment [17] the target is Luciferin 4-monooxygenase (Photinus pyralis) (UniProt P08659). The experiment is described as follows: inhibition of purified Photinus pyralis luciferase – biochemical, luminescence, purified enzyme, 2006 set, primary screen (AID 1141).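 Note: cell-free assay with purified firefly luciferase at 100 ng per well in PBS; test concentration not given here.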 Particulars: purified firefly luciferase, SteadyGlo luminescence, 30 min; higher = more signal, called active from +8 up or from −8 down.
Luciferin 4-monooxygenase (Photinus pyralis), sequence (P08659 whole entry, looked up): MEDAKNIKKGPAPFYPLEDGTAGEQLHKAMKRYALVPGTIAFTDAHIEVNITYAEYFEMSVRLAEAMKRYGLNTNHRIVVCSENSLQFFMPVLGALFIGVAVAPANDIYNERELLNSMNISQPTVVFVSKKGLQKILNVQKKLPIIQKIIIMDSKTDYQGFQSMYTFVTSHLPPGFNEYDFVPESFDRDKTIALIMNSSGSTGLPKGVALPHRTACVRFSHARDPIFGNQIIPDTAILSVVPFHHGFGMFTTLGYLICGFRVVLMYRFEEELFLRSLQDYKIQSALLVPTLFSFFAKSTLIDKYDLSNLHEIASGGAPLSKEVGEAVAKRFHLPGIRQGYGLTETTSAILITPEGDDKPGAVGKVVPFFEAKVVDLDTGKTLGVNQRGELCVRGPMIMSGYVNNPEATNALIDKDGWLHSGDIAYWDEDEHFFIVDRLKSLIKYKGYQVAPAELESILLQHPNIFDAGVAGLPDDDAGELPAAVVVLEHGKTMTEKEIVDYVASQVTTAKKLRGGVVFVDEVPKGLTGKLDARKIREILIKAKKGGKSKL

Activity calls are given as the source filed them.

Concanavalin-A (Canavalia ensiformis), sequence (P02866 whole entry, looked up): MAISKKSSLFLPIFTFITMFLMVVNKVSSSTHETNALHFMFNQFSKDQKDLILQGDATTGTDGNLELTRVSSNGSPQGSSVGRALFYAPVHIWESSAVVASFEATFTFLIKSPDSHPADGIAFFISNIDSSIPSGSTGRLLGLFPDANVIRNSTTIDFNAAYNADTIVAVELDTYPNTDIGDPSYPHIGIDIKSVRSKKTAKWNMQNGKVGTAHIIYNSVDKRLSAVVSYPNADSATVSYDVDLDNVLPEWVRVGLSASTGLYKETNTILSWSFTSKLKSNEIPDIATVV
Focal adhesion kinase 1 (Homo sapiens), sequence (Q05397 whole entry, looked up): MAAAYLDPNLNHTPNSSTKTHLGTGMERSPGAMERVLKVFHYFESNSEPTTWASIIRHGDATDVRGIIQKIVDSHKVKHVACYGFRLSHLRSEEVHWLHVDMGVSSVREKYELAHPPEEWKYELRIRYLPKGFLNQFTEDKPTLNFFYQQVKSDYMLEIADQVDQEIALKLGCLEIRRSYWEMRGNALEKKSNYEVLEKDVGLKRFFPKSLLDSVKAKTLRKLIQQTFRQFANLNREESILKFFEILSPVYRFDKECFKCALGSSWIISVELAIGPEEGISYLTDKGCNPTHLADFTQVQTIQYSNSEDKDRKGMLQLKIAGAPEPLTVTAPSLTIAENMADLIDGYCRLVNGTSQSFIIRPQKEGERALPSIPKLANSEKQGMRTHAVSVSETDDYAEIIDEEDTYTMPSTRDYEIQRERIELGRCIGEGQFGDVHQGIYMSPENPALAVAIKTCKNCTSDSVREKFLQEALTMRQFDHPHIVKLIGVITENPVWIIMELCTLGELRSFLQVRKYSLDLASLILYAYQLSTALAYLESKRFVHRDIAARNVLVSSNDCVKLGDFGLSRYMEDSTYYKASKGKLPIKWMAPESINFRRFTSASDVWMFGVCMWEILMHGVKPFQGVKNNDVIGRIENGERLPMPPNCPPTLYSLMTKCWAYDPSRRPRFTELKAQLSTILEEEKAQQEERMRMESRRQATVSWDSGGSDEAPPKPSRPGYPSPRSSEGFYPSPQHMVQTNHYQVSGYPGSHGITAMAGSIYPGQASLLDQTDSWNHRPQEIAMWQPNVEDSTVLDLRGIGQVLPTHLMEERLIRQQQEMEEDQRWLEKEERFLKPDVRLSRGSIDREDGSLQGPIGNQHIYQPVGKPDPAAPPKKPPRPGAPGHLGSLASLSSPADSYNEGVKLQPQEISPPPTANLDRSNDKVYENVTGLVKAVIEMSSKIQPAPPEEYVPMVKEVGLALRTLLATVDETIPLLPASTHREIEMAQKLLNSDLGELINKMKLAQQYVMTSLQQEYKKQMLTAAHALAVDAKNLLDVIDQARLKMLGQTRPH

As for `CCC1=NOC(CCC2CC(OC(=O)NCc3cccc4c3OCO4)CC3(CCCC(COC(=O)NCCc4ccc(Cl)cc4)O3)O2)C1` (stereo not given), the composite z-score is 0.585 with Albumin (Bos taurus); -0.0647 in experiment [2]; -0.0651 in experiment [3]; 0.228 in [4]; 0.599 in [5]; -0.29 in experiment [6]. In addition, the composite z-score is 0.712 with Sam68 (KHDRBS1); -0.0546 in experiment [7]; 0.0985 in [8]; 0.696 in experiment [9]; 0.459 in experiment [10]; -0.123 in experiment [11]. For the same compound, the composite z-score in experiment [12] is 0.663; in experiment [13], 0.0801; in experiment [14] it was 1.24; in the experiment on Lefty1, 0.497; in experiment [16], -0.191. Besides, in experiment [1], the composite Z-score is -0.0197 (inactive). The z-score is -0.415 in experiment [15] and 0.74 (inactive) in [17].

For `CC(CCN1CCc2nc(-c3ccccc3)c(-c3ccccc3)cc2C1)=NO[C@@H](C)c1cc(-c2c(C)cc(C)cc2C)no1`, the composite z-score is 0.554 with Albumin (Bos taurus); -0.0918 in experiment [2]; -0.164 in [3]; 0.0148 in [4]; 0.157 in [5]; -0.0375 in [6]. For the same compound, the composite z-score with Sam68 (KHDRBS1) is -0.0575; in experiment [7], -0.583; in experiment [8], 0.613; in experiment [9], 0.962; in experiment [10] it was -0.444; in experiment [11], -0.228. For the same compound, the composite z-score was 0.496 in experiment [12]; -0.289 in [13]; -0.44 in experiment [14]; -0.0591 in the experiment on Lefty1; 0.493 in experiment [16]. For the same compound, in [1], the composite Z-score is 0.0956 (inactive). The z-score is 0.281 in experiment [15] and 0.618 (inactive) in experiment [17].

Take `CC(C)CON=C1C[C@@H](O)[C@@H](O)[C@@H]2[C@@H]3C(=O)N([C@@H](C)c4ccccc4)C(=O)[C@@H]3CC[C@@H]12`: the composite z-score with Albumin (Bos taurus) is 0.538; in experiment [2], -0.145; in experiment [3], -0.153; in experiment [4] it was -0.139; in [5], -0.039; in experiment [6], -0.0296. Moreover, the composite z-score in the experiment with Sam68 (KHDRBS1) is 0.132; in experiment [7], 0.417; in experiment [8] it was 0.0928; in experiment [9] it was 0.0924; in experiment [10] it was 0.124; in [11], -0.164. Further, the composite z-score is 0.501 in experiment [12]; -0.319 in experiment [13]; 0.114 in experiment [14]; -0.162 in the experiment on Lefty1; 0.252 in experiment [16]. Besides, in experiment [1], the composite Z-score is -0.293 (inactive). Besides, the values for the z-score in experiment [15] and in experiment [17] were -0.655 and 0.999 (inactive), respectively.

Regarding `O=C1[C@H]2[C@H]3[C@H](O)[C@H](O)CC(=NO[C@@H]4O[C@H](CO)[C@@H](O)[C@H](O)[C@H]4O)[C@H]3CC[C@H]2C(=O)N1c1ccc(F)cc1F`, the composite z-score is -0.168 in the experiment with Albumin (Bos taurus); 0.196 in experiment [2]; -0.177 in experiment [3]; -0.556 in experiment [4]; -0.258 in experiment [5]; 0.0482 in [6]. Also, the composite z-score in the experiment on Sam68 (KHDRBS1) was 1.07; in experiment [7], -0.819; in [8], -1.06; in [9], -1.26; in experiment [10], -0.162; in experiment [11] it was 0.633. The composite z-score in experiment [12] was 0.192; in experiment [13] it was -1.22; in experiment [14], 0.502; in the experiment with Lefty1, -0.152; in experiment [16], -0.052. Besides, the composite Z-score in [1] was -0.463 (inactive). Moreover, the values for the z-score in [15] and in experiment [17] were -0.352 and 1.42 (inactive), respectively.

Regarding `C#CCCCON=C1[C@H]2CCn3c(=O)n([C@@H](CC)c4ccccc4)c(=O)n3[C@H]2[C@H](O)[C@@H]2O[C@H]12`, the composite z-score in the experiment with Albumin (Bos taurus) is 0.0481; in experiment [2] it was -0.0918; in experiment [3] it was -0.0745; in experiment [4] it was 0.59; in [5] it was 0.219; in [6] it was -0.131. Also, the composite z-score with Sam68 (KHDRBS1) was 0.113; in experiment [7], 0.0573; in [8], 0.154; in experiment [9], 0.114; in experiment [10] it was -0.256; in experiment [11], 0.235. The composite z-score is -0.509 in experiment [12]; 0.587 in [13]; 0.639 in [14]; 0.368 with Lefty1; 0.283 in experiment [16]. In addition, the composite Z-score in experiment [1] is -0.15 (inactive). Also, the values for the z-score in experiment [15] and in experiment [17] were 0.351 and -0.0508 (inactive), respectively.
